Assay results published in PubChem BioAssay (NCATS).
“And” between values parts separate entries of the source, which are not always exact repeats. Identical values can stand only once. Records with an inconclusive call do not appear. The source made the active and inactive calls. Unless noted, calls come from the whole dose curve; as a rule, active = well fitted curve in the direction sought with a large enough effect; inconclusive = small, poorly fitted or top-dose-only effect, or another doubt; inactive = no such curve, though single readings can be large; an effect the other way counts as inactive or inconclusive.

Assays:
[1] = Cell Viability - NIH 3T3 (AID 541); conditions: NIH 3T3 cell viability, qHTS; activity change, negative = cytotoxicity: at 92.2 µM (top of the series);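 note: cells exposed to compound for 40 hours; plate controls were DMSO alone for no effect and tamoxifen positive control for full effect; nearly all actives have a fitted effect of over 25% in size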
In short: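 Cells seeded at 1000/well, rested 5 hr at 37 °C, then dosed and incubated 40 hr at 37 °C. CellTiter-Glo added, 20 min room temperature, luminescence read. AC50 by Hill fit.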

[2] = Cellular Toxicity (caspase-3) Jurkat (AID 655); conditions: Jurkat caspase-3 activation, luminescence; caspase-3 activation: at 92.2 µM (top of the series), DMSO = 0%, tamoxifen = 100%;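 note: cells exposed to compound for 16 h at 37 °C before reading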
In short: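 Luminescent Caspase-Glo 3/7 read-out (20 min, room temperature) after 16 h compound treatment at 37 C of 5000 Jurkat cells per well. AC50 derived by Hill-equation fitting, scaled between DMSO basal and 100 uM tamoxifen stimulation.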

[3] = Cellular Toxicity (caspase-3) BJ (AID 658); conditions: Potency: caspase-3 activation;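 note: 0% = DMSO basal and 100% = 10 µM staurosporine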
In short: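 qHTS, BJ fibroblasts, 1000 cells/well; 5 hr preincubation, 16 hr compound, 37 °C; Caspase-Glo 3/7 reagent, 1 hr RT; luminescence. DMSO = 0%, 10 uM staurosporine = 100%. Hill-equation AC50.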

[4] = Cellular Toxicity (caspase-3) Hek293 (AID 664); conditions: HEK293 caspase-3 activation, DMSO = 0%, 100 µM tamoxifen = 100%; at 92.2 µM (top of the series);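 note: cells exposed to compound for 16 h at 37 °C before readout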
In short: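 qHTS, HEK293 (human embryonic kidney), 16 h cpd exposure in complete medium. Caspase-3/7 activation = luminescence increase; normalized to DMSO/100 uM tamoxifen; Hill-fit AC50.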

[5] = target: Cytochrome P450 3A4 (Homo sapiens) (UniProt P08684); assay: qHTS Assay for Inhibitors and Substrates of Cytochrome P450 3A4 (AID 884); note: % is set by controls: 0 for no effect and ±100 for the full control effect; nearly all actives have a fitted effect of over 50% in size
In short: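 Luminescent readout of luciferin produced by CYP3A4 (20 nM) dealkylation of Luciferin-PPXE, 25 uM (its KM). NADPH-driven reaction ran 60 min at RT after 10 min compound preincubation; data scaled to 57 uM ketoconazole as 100% inhibition.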

[6] = target: Glucocorticoid receptor (Homo sapiens) (UniProt P04150); assay: qHTS assay for small molecule agonists of glucocorticoid receptor signaling (AID 588532; active = well fitted curve in the direction sought with a large enough effect in the signal ratio, with a control signal flat; the % refers to the signal ratio;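 note: 100% = dexamethasone at 0.1 µM and 0% = DMSO only wells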); conditions: HeLa MMTV-bla, beta-lactamase ratio, agonist, 18 h; stronger effect = higher value; percent of dexamethasone control, DMSO zero
In short: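 MMTV-bla HeLa beta-lactamase reporter cells in 1% charcoal/dextran FBS medium, compounds up to 92 uM for 18 h at 37 C, CCF4 readout; normalized to 0.1 uM dexamethasone (100%), EC50 and efficacy from Hill fits.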

[7] = target: Vitamin D3 receptor (Homo sapiens) (UniProt P11473); assay: qHTS assay for small molecule antagonists of vitamin D receptor signaling (AID 588541; calls by dose curve;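 note: receptor activated by calcitriol during compound treatment; % is set by controls: 0 for no effect and ±100 for the full control effect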)
In short: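 VDR-UAS-bla HEK293T cells in 2% charcoal-stripped FBS were stimulated with 1-alpha,25-dihydroxyvitamin D3 (3 nM final) plus compound for 16 h at 37 C. The beta-lactamase CCF4 readout was normalized to 50 nM agonist and DMSO, and Hill fits gave IC50.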

[8] = target: Vitamin D3 receptor (Homo sapiens) (UniProt P11473); assay: qHTS assay for small molecule agonists of vitamin D receptor signaling (AID 588543; calls by dose curve;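 note: 0% = DMSO basal and 100% = reference agonist control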)
In short: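 Agonist-mode beta-lactamase reporter: HEK293T VDR-UAS-bla cells in charcoal-stripped 2% FBS, compound series 16 h 37 C, CCF4 2 h RT. EC50 from Hill fit, scaled against DMSO and 50 nM calcitriol control.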

[9] = qHTS assay for small molecule agonists of the antioxidant response element (ARE) signaling pathway (AID 651741; active = well fitted activation curve with a large enough effect in the signal ratio; the % refers to the signal ratio; note: potency is the fitted concentration of half-maximal effect; for activation: % of control where 0% means no effect)
In short: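 Stably integrated ARE-beta-lactamase reporter HepG2 cells; 16 h compound incubation, 37 C; LiveBLAzer FRET substrate 2 h at room temperature; fluorescence intensity.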

[10] = qHTS assay for small molecule activators of the p53 signaling pathway (AID 651743; active = well fitted activation curve with a large enough effect in the signal ratio, not every such curve was filed as active; the % refers to the signal ratio; note: % of control where 0% means no effect); conditions: HCT-116 p53RE-bla, beta-lactamase FRET ratio, 16 h; activation: stronger effect = higher value
In short: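 Following 16 hours of compound exposure at 37 C, HCT-116 cells bearing the p53RE-bla reporter were loaded with LiveBLAzer B/G FRET substrate for 2 hours at room temperature and fluorescence intensity was recorded.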

[11] = qHTS assay for small molecule activators of the nuclear factor-kappa B (NF-kB) signaling pathway (AID 651749; active = well fitted activation curve with a large enough effect in the signal ratio; the % refers to the signal ratio; note: % of control where 0% means no effect); conditions: NF-kB-bla ME-180 cells, beta-lactamase FRET ratio, 16 h; stronger effect = higher value
In short: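 In this qHTS format, compounds acting as activators increase NF-kB-driven beta-lactamase in ME-180 cells, measured as disrupted FRET after 16 hr exposure at 37C and 5% CO2.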

[12] = target: Tumor necrosis factor (Homo sapiens) (UniProt P01375); assay: qHTS assay to identify small molecules that stimulate Tumor Necrosis Factor-alpha (TNF-alpha) secretion (AID 651757; active = well fitted curve in the direction sought with a large enough effect in the signal ratio; the % refers to the signal ratio; note: 0% is about no effect)
In short: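 Human monocytic THP-1 cells are plated, treated with compound and held at 37 C for 17 hrs. Labeled anti-TNF-alpha antibody mixture is then added; after 3 hr at room temperature, TR-FRET signal reports secreted TNF-alpha.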

[13] = target: Nuclear receptor ROR-gamma (Homo sapiens) (UniProt P51449); assay: qHTS assay for small molecule antagonists of the retinoid-related orphan receptor gamma (ROR-gamma) signaling pathway (AID 651802); note: nearly all actives have a fitted effect of over 60% in size; note: potency is the fitted concentration of half-maximal effect
In short: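 Steps: cells dispensed; compound or DMSO transferred by pin tool; doxycycline added to induce the ROR response element-driven luciferase; plates held 16hr at 37C; ONE-Glo added and luminescence measured.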

[14] = qHTS assay for small molecule activators of the human pregnane X receptor (PXR) signaling pathway (AID 720659; call rule not given here; note: 0% is about no effect)
[15] = Cell Viability - LYMP2-007 (AID 979);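 note: cells exposed to compound for 24 h before reading; 0% = DMSO only and the negative end = 92 µM tetraoctylammonium bromide; nearly all actives have a fitted effect of over 60% in size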
In short: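 Cells are seeded at 2500 per well and rested 5 hr. Compounds are then added over a concentration series for 24 hr at 37 C. CellTiter-Glo is added for 30 min at room temperature before luminescence reading.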

[16] = qHTS assay for small molecule antagonists of peroxisome proliferator-activated receptor delta signaling (AID 588535); conditions: HEK293T PPARd-UAS-bla, beta-lactamase FRET ratio, 18 h; 460 nm channel;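 note: cells co-treated with a PPAR-delta agonist as stimulator during compound exposure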
In short: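 Fluorescence from CCF4-loaded GeneBLAzer PPAR-delta-UAS-bla HEK293T cells (2 hrs RT loading) quantified reporter inhibition after an 18 hr, 37 C compound exposure across a titration.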

[17] = target: Peroxisome proliferator-activated receptor gamma (Homo sapiens) (UniProt P37231); assay: qHTS assay for small molecule agonists of peroxisome proliferator-activated receptor gamma signaling (AID 588536; active = well fitted curve in the direction sought with a large enough effect in the signal ratio, with a control signal flat, not every such curve was filed as active; the % refers to the signal ratio;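 note: 0% = DMSO basal wells and 100% = rosiglitazone at 2 µM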)
In short: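 This is an agonist-mode beta-lactamase reporter assay in HEK293 PPAR-gamma-UAS-bla cells with 1% charcoal/dextran FBS. Compound titrations ran 16 h at 37 C before CCF4 detection. EC50 and efficacy are Hill fits scaled to 2 uM rosiglitazone (100%) and DMSO basal.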

[18] = qHTS assay for small molecule disruptors of the mitochondrial membrane potential - 1 hr assay (AID 651754; calls by dose curve; note: nearly all actives have a fitted effect of over 35% in size; note: potency is the fitted concentration of half-maximal effect)
In short: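 Loss of mitochondrial potential shifts the cationic dye from red mitochondrial aggregates to green cytoplasmic monomers. Cells (HepG2) are treated with compound for 1 hr before a 30 min dye incubation at 37C.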

[19] = target: Cytochrome P450 3A4 (Homo sapiens) (UniProt P08684); assay: qHTS Assay for Activators of Cytochrome P450 3A4 (AID 885); note: nearly all actives have a fitted effect of over 65% in size
In short: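 Luminescent readout of luciferin formed from 25 uM Luciferin-PPXE (KM level) by 20 nM CYP3A4 in 200 mM KPO4, with 60 min NADPH-driven reaction at room temperature after 10 min compound exposure. Ketoconazole (57 uM) defined 100% inhibition.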

Sequence of Tumor necrosis factor (Homo sapiens) (P01375 whole entry, looked up): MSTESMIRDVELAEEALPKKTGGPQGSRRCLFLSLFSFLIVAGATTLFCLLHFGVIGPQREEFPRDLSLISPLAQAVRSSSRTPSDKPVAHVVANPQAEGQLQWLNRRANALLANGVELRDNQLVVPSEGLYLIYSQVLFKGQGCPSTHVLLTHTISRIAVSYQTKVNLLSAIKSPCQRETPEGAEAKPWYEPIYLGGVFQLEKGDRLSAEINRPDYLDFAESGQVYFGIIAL
Sequence of Vitamin D3 receptor (Homo sapiens) (P11473 whole entry, looked up): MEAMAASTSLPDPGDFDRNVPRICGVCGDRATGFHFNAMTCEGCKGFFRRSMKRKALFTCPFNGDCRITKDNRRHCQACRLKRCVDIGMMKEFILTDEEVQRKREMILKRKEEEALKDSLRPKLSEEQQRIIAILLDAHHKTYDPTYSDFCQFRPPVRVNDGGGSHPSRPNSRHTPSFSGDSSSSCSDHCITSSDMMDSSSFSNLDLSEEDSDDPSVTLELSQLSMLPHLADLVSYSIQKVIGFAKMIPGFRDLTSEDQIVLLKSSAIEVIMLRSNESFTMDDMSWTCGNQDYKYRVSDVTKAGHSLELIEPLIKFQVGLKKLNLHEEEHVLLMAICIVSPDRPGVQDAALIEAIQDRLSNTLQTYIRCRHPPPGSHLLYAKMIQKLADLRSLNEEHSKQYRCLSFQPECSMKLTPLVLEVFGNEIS
Sequence of Nuclear receptor ROR-gamma (Homo sapiens) (P51449 whole entry, looked up): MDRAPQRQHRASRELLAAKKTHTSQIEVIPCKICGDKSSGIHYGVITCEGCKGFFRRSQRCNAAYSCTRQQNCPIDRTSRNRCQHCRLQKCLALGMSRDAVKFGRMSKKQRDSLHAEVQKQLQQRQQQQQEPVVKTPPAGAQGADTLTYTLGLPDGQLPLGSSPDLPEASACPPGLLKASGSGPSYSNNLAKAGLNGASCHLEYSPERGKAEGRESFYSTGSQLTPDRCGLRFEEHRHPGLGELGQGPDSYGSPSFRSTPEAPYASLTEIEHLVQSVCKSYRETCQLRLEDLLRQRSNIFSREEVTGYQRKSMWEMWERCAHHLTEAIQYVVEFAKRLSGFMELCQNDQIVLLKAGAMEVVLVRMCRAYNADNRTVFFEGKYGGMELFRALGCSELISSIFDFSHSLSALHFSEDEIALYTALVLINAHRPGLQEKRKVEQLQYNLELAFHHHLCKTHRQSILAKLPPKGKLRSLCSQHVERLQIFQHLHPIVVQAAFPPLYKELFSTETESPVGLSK
Sequence of Glucocorticoid receptor (Homo sapiens) (P04150 whole entry, looked up): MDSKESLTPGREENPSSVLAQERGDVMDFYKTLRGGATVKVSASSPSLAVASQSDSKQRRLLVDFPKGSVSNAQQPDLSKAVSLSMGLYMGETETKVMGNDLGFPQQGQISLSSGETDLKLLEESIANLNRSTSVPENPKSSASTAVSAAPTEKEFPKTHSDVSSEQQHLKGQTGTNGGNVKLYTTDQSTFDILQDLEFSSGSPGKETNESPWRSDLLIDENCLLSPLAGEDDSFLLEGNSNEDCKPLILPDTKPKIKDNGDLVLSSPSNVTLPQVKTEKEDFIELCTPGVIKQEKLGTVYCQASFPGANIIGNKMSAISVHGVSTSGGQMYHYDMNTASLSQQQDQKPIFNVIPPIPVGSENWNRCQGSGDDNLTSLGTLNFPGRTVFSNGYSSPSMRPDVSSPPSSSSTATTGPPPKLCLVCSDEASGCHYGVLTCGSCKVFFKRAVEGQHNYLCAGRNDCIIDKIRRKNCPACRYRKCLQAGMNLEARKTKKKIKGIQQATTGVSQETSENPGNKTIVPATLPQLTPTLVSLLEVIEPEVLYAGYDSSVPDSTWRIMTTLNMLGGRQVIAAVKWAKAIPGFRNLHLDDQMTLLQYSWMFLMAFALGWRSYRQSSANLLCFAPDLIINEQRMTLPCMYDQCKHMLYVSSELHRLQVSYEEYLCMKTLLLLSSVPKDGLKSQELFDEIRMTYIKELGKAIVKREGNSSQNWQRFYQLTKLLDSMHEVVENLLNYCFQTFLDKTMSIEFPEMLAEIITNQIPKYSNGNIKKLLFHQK
Sequence of Cytochrome P450 3A4 (Homo sapiens) (P08684 whole entry, looked up): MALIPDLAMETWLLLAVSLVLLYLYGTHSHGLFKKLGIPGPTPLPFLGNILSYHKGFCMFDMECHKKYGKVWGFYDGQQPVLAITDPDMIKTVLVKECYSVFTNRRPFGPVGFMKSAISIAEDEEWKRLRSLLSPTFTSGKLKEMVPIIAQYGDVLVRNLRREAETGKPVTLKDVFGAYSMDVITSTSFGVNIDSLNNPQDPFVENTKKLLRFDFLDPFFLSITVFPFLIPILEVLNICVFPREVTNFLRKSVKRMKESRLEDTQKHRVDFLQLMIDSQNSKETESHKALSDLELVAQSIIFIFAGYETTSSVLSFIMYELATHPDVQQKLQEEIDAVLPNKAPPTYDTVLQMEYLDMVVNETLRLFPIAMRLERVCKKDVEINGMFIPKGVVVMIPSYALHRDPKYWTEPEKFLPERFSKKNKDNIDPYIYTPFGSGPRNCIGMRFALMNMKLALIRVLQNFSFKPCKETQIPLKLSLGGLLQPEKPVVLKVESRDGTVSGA
Sequence of Peroxisome proliferator-activated receptor gamma (Homo sapiens) (P37231 whole entry, looked up): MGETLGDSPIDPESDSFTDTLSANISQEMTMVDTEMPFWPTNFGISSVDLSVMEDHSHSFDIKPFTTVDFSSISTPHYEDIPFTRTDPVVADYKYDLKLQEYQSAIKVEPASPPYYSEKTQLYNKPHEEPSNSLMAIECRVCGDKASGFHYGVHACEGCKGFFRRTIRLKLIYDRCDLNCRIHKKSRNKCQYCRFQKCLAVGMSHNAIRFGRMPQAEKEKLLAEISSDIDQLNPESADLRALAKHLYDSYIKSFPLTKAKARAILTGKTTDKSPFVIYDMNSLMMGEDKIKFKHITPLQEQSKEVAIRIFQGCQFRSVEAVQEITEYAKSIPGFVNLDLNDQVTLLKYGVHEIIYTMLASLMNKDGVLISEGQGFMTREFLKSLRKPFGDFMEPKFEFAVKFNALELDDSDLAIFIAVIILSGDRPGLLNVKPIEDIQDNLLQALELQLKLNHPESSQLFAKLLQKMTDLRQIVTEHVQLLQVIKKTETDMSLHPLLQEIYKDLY

Brc1ccc(-c2ccccc2)cc1
inactive: activity change, negative = cytotoxicity [1] -9.21% | Potency [2] | Potency [3] | caspase-3 activation [4] -0.717% | Potency [5] | activation [6] -2.59% | Potency [7] | Potency [8] | Potency [9] | activation [10] -2.65% | activation [11] 2.79% | Potency [12] | Potency [13] | outcome [14]

Nc1cc([N+](=O)[O-])ccc1O
32.9% and 36.8%: max response [16]
active: Potency [9] 29.8 µM and 12.2 µM | Potency [18] 29.8 µM | Potency [13] 23.7 µM
inactive: Potency [2] | Potency [3] | caspase-3 activation [4] -0.467% | Potency [5] | Potency [15] | activation [6] -3.65% and -4.48% | outcome [17] | Potency [7] | Potency [8] | activation [10] -1.58% and -3.77% | activation [11] -0.245% and -0.938% | outcome [14]

Brc1cc(Oc2cc(Br)c(Br)c(Br)c2Br)c(Br)c(Br)c1Br
14.5% and 36.5%: max response [16]
inactive: Potency [2] | Potency [3] | activation [6] -9.25% and -1.53% | Potency [9] | activation [10] -8.15% and -4.88% | activation [11] 2.9% and 0.823% | Potency [18] | Potency [12] | Potency [13]

CCCCC(CC)COCCCN (configuration not stated)
8.44%: max response [16]
inactive: activity change, negative = cytotoxicity [1] -23.1% | Potency [2] | Potency [3] | caspase-3 activation [4] -1.34% | Potency [19] | Potency [15] | activation [6] -4.42% | Potency [9] | activation [10] -2.34% | Potency [12] | outcome [14]
